Parameters in all cases: scale not given: direction of the effect not stated beside the values
Assay [1] concerns the target Protein translocase subunit SecA (Escherichia coli (strain K12)) (UniProt P10408). The assay can be described thus: Assay to Identify E. coli SecA ATPase Inhibitors. The format is functional. The note with it: 30 µM.
Assay [2] has as its target T1, Ubiquitin-activating enzyme e1, putative (Leishmania donovani (strain BPK282A1)) (UniProt E9BSI1).
T1 sequence (whole entry): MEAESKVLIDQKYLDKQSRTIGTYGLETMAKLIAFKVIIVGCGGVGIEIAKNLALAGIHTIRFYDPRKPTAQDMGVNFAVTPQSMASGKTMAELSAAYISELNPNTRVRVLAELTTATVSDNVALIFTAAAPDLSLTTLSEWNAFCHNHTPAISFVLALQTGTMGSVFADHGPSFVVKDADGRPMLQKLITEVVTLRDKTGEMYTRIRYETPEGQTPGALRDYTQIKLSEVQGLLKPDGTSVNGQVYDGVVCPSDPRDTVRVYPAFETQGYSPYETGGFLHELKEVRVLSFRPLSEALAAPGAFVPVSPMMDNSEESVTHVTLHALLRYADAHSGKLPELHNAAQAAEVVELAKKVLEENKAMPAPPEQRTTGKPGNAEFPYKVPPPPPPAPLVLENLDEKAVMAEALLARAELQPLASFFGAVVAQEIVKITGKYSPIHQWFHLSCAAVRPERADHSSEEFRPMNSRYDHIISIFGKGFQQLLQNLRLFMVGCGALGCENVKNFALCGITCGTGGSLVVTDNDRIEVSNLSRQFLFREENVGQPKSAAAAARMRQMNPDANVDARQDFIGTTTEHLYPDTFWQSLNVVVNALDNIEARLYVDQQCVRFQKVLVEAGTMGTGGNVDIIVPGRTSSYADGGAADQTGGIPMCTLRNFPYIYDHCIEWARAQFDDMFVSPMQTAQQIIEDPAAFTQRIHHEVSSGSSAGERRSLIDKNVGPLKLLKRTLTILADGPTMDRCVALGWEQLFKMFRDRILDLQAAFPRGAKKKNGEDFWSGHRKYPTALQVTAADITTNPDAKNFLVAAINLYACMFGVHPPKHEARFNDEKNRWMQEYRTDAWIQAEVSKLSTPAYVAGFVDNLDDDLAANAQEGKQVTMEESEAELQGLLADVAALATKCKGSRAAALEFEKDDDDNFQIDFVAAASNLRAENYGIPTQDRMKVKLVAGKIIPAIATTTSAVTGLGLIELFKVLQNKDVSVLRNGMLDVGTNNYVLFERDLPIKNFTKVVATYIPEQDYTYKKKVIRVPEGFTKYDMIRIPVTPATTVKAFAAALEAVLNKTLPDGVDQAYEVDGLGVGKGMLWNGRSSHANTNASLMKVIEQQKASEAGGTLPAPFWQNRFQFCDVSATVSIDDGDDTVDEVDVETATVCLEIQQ
The assay can be described thus: Leishmania donovani Ubiquitin Activating Enzyme (LdE1). The class given is functional. As to conditions: 30 µM.

Assay [3] has as its target Sialic acid-binding Ig-like lectin 9 (Homo sapiens) (UniProt Q9Y336). Put plainly: Hs-Siglec9 ALPHAscreen SOP 20170721. As to conditions: 10 µM.
The test system of the next assay is Trypanosoma cruzi. The assay can be described thus: Trypanosoma cruzi phosphomannomutase and mannose-1-phosphate guanylyltransferase assay. The class given is functional. As to conditions: 10 µM.
For assay [4], the target named is T2, Arginase-2, mitochondrial (Homo sapiens) (UniProt P78540).
T2 sequence (whole entry): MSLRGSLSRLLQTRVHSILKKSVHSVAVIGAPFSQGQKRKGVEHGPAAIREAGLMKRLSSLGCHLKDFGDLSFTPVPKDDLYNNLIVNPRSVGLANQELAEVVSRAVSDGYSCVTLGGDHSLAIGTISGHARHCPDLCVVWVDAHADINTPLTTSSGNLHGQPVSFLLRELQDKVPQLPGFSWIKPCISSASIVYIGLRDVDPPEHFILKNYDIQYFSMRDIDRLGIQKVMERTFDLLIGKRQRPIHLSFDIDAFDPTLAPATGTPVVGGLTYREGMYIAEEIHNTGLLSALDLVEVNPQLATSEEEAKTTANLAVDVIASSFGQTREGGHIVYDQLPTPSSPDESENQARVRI
Put plainly: in vitro enzyme assay to detect the production of urea directly proportional to the activity of Arginase II. Further: in the data most compounds retested in dose-response had high values. The class given is functional. The note with it: 33.3 µM.

For assay [5], the target named is T3, Proteasome subunit beta (Trypanosoma cruzi) (UniProt O96673).
T3 sequence (whole entry): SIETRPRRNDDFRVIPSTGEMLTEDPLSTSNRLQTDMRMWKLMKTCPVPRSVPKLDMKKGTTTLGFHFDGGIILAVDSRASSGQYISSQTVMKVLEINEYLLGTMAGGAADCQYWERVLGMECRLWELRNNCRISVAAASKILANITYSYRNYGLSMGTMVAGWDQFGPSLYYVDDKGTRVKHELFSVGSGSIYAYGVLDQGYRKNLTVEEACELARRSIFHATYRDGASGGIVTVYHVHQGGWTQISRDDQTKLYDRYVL
Put plainly: Trypanosoma cruzi proteasome chymotrypsin-like activity (TcProtChymo) assay. Further: in the data most compounds retested in dose-response had high values. The class given is functional. As to conditions: 9.37 µM.

For a further assay, the species on record is Homo sapiens. Put plainly: To identify inhibition of the IFN signalling (Jak-Stat) pathway via expression of an eGFP reporter gene under the control of an IFN-stimulated response element (ISRE) containing MxA promoter. As to conditions: 30 µM. The class given is functional. A general note: A reporter such as luciferase makes a cellular process visible.

Assay [6] concerns the target T4, Tyrosyl-tRNA synthetase, putative (Trypanosoma cruzi (strain CL Brener)) (UniProt Q4DSP6).
T4 sequence (whole entry): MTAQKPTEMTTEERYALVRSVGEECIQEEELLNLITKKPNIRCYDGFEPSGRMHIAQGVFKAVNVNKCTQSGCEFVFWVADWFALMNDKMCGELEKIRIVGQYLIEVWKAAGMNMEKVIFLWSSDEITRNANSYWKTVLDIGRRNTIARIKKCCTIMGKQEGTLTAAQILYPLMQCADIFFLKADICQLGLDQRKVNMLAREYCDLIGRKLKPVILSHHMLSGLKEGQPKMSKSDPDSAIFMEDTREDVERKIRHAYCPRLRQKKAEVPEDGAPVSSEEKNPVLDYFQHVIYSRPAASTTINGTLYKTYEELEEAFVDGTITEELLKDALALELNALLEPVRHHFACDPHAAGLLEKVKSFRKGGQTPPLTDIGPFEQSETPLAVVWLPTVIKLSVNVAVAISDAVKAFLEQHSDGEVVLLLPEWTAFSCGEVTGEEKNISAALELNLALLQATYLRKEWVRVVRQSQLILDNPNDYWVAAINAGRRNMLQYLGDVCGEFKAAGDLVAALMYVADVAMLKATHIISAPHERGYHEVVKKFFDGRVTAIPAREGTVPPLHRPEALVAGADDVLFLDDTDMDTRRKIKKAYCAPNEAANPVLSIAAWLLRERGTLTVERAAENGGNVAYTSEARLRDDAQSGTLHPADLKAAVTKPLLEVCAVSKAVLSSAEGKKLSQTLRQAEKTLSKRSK
The assay can be described thus: Trypanosoma cruzi tyrosyl tRNA synthetase (TcYRS) _High Tyrosine SOP. Further: in the data most compounds retested in dose-response had high values. The class given is functional. The note with it: 30 µM.

Assay [7] addresses T4, Tyrosyl-tRNA synthetase, putative (Trypanosoma cruzi (strain CL Brener)). The assay can be described thus: Trypanosoma cruzi tyrosyl tRNA synthetase (TcYRS) SOP. The format is functional. As to conditions: 30 µM.
The target in assay [8] is Chromo domain-containing protein 1 (Saccharomyces cerevisiae (strain ATCC 204508 / S288c) (Baker's yeast)) (UniProt P32657). Put plainly: ScCHD-1 Enzyme Inhibition Assay. Further: in the data most compounds retested in dose-response had high values. The note with it: 30 µM. The class given is functional.

The values below come from ChEMBL document CHEMBL3988442, “University of Dundee, Small-Polar-MMV Screening Library” (2021).

For some assays here: Measured potencies and affinities stand elsewhere.

Chain of Protein translocase subunit SecA (Escherichia coli (strain K12)) (P10408 whole entry): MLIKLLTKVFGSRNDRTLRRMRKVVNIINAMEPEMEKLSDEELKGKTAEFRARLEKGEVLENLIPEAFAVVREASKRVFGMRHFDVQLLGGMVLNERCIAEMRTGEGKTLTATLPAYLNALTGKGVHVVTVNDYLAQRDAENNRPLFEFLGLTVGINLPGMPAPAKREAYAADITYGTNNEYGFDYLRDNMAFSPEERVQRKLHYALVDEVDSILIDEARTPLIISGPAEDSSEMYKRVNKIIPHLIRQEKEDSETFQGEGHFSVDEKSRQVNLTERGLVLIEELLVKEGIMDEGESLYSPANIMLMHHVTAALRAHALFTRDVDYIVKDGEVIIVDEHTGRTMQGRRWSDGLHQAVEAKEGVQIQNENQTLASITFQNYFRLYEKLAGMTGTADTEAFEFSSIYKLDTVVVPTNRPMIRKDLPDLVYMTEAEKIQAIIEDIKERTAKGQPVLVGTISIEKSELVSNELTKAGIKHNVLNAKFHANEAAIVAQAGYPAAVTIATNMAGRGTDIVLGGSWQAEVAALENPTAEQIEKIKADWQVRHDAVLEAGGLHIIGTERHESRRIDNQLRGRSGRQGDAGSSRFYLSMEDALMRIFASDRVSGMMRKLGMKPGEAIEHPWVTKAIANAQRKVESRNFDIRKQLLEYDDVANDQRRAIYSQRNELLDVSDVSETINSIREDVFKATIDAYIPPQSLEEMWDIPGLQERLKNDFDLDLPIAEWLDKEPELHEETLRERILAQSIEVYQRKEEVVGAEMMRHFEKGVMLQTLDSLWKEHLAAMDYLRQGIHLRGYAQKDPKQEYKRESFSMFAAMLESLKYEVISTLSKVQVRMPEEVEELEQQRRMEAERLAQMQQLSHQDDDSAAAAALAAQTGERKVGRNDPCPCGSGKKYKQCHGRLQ
Chain of Sialic acid-binding Ig-like lectin 9 (Homo sapiens) (Q9Y336 whole entry): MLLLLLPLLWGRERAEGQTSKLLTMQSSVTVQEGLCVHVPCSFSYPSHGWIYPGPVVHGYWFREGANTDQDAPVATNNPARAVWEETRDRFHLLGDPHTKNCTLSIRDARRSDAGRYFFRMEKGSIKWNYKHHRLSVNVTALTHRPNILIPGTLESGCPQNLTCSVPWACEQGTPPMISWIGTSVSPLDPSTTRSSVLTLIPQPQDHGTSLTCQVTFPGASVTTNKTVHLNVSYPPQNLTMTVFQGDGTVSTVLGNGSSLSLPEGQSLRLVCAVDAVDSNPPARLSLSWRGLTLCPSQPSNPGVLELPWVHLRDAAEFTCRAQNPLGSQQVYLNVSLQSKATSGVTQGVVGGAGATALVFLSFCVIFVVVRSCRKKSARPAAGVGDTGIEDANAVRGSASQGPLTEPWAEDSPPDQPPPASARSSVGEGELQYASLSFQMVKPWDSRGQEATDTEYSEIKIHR
Chain of Chromo domain-containing protein 1 (Saccharomyces cerevisiae (strain ATCC 204508 / S288c) (Baker's yeast)) (P32657 whole entry, the tested form may be a part): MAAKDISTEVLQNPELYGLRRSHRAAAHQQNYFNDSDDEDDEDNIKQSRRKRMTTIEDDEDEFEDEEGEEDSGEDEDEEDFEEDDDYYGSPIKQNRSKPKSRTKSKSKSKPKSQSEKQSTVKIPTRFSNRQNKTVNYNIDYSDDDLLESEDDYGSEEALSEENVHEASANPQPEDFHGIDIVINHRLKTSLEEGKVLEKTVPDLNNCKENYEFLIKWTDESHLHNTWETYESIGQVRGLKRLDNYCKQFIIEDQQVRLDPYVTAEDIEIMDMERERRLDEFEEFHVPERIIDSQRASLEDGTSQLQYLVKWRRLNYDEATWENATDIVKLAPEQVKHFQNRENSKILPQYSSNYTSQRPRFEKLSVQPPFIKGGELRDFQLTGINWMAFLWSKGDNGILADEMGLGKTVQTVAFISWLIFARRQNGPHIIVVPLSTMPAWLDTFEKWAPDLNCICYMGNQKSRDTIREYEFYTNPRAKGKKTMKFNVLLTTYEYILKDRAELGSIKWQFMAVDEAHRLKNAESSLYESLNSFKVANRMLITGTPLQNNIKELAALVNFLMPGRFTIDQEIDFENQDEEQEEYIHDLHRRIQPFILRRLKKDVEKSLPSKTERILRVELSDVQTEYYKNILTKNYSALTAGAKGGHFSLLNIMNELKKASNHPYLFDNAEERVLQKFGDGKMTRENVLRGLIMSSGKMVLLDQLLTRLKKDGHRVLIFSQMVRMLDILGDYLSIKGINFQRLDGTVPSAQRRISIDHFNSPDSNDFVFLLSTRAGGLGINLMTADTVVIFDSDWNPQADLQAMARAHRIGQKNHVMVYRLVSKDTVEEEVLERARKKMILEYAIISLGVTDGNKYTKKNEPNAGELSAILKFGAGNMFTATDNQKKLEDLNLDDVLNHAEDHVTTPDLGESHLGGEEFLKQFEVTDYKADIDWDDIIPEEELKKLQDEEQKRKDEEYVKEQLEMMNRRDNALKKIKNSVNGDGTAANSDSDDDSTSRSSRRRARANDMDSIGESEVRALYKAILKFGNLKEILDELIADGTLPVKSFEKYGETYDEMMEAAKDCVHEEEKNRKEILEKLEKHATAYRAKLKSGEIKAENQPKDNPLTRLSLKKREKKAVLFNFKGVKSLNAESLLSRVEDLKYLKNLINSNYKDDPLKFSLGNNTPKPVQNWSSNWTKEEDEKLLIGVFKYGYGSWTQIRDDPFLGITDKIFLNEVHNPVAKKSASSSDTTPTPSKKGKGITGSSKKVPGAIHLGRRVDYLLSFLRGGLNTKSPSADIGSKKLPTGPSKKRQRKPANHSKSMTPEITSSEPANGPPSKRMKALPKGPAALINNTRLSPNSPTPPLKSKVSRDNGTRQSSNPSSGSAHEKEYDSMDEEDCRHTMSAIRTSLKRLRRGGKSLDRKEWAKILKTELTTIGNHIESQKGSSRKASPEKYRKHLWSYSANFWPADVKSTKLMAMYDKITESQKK

For `CC1CCCN(C(=O)c2cccc(CS(C)(=O)=O)c2)C1` (stereo not given), the Percent Effect in assay [1] is 0.484%; in [2], 15.4%; in [3], -22.1%; with Trypanosoma cruzi, 2.72%; in assay [4], -0.41%; in assay [5] it was 22.4%. Further, the Percent Effect in the assay filed under Homo sapiens came to 6.02%; in assay [6], 4.31%; in [7], 22.9%; in assay [8], 20.9%.

With `CCn1nc(C)c(CCNC(=O)C2CCCN(C(=O)N(C)C)C2)c1C` (stereo not given), the Percent Effect in [1] was -5.72%; in assay [2], 0%; in assay [3], -0.0434%; in the assay on Trypanosoma cruzi it was -2.04%; in [4], 1.05%; in [5] it was 14.6%. For the same molecule, the Percent Effect in the assay filed under Homo sapiens is 8.52%; in assay [6], 3.72%; in [7], 4.88%; in [8], -3.32%.

As for `CN(C)c1ccc(C(=O)NCC2(c3ccccc3)CCOCC2)cc1`, the Percent Effect in [1] was -0.155%; in assay [2] it was 22.7%; in [3], -5.97%; with Trypanosoma cruzi, 1.38%; in assay [4], -2.21%; in [5], 15.4%. The Percent Effect in the assay filed under Homo sapiens is 9.64%; in assay [6], 0%; in [7], 15%; in [8], -24.2%.

Take `CCc1nnc2n1CCN(Cc1nc(-c3ccoc3)no1)C2`: the Percent Effect in assay [1] is -4.35%; in assay [2], 5.13%; in [3], 5.33%; with Trypanosoma cruzi it was 4.22%; in assay [4] it was 1.64%; in assay [5], 9.47%. The Percent Effect in the assay filed under Homo sapiens was -10.4%; in [6] it was 12%; in assay [7] it was 22.9%; in assay [8] it was -4.51%.

Consider `CCN(Cc1cccc2c1OCO2)C(=O)NC1CC1`, for which the Percent Effect is -0.28% in [1]; 13% in assay [2]; 9.18% in assay [3]; 1.68% in the assay with Trypanosoma cruzi; -7.17% in assay [4]; 1.75% in assay [5]. For the same molecule, the Percent Effect in the assay listed under Homo sapiens was 3.66%; in assay [6], 3.92%; in assay [7] it was 28.2%; in assay [8] it was -7.71%.

Consider `CC(Nc1cccc(CN2CCOC2=O)c1)C(=O)NC(N)=O` (stereo not given), for which the Percent Effect in [1] is -7.02%; in assay [2], 15.4%; in assay [3], -17.4%; in the assay on Trypanosoma cruzi it was 13.1%; in assay [4] it was -4.1%; in [5], 7.76%. In addition, the Percent Effect in the assay filed under Homo sapiens amounted to 15.9%; in assay [6], 8.13%; in assay [7], 18.1%; in assay [8] it was 17.9%.

As to `Cc1cnn(CC2CCCN2C(=O)c2ccc(OC(C)C)nc2)c1` (stereo not given), the Percent Effect was -0.574% in assay [1]; -2.56% in assay [2]; 12.5% in assay [3]; 0.657% in the assay on Trypanosoma cruzi; 4.92% in [4]; -5.89% in assay [5]. Besides, the Percent Effect in the assay listed under Homo sapiens was -3.81%; in [6], -3.35%; in [7] it was 1.21%; in [8], 2.64%.

Regarding `O=C(NCCN1CCCCC1)c1ccoc1`, the Percent Effect in assay [1] is -6.92%; in assay [2] it was 7.79%; in [3], -0.674%; in the assay on Trypanosoma cruzi, -7.28%; in assay [4], -2.66%; in [5], 4.21%. Also, the Percent Effect in the assay listed under Homo sapiens is 14.7%; in [6], -2.94%; in assay [7] it was 0%; in assay [8] it was -4.75%.

Regarding `CC(C)c1nnc2n1CCN(C(=O)c1cccc(C(F)(F)F)c1)C2`, the Percent Effect in assay [1] was -5.89%; in assay [2], 18.7%; in [3], 10%; with Trypanosoma cruzi, 2.81%; in [4], 1.33%; in [5] it was 6.19%. Further, the Percent Effect was 7.24% in the assay filed under Homo sapiens, 6.84% in [6], 15.4% in assay [7] and -7.15% in [8].

As for `CCc1nc(CN2CCCN(C(=O)COCC3CC3)CC2)cs1`, the Percent Effect in assay [1] was -1.44%; in assay [2], 12.8%; in [3] it was -6.97%; in the assay on Trypanosoma cruzi it was -0.282%; in assay [4], 0.82%; in [5], 9.64%. For the same molecule, the Percent Effect in the assay filed under Homo sapiens is 6.06%; in [6], 11%; in assay [7], 22.9%; in assay [8], -6.08%.

As to `COCC(=O)N1CC[C@@H](N2CCOCC2)[C@@H]1Cc1ccccc1`, the Percent Effect in assay [1] was -3.93%; in assay [2] it was 14.3%; in [3], -1.41%; in the assay with Trypanosoma cruzi it was 0.0974%; in [4], 13.8%; in [5], 22%. Besides, the Percent Effect is -2.33% in the assay filed under Homo sapiens, 17.4% in assay [6], 15.4% in assay [7] and 2.12% in [8].
